MEKK3 PB1 HTS: raises or lowers MEK5 binding to the human MEKK3 PB1 domain; Q99759; bead-based flow cytometry, Alexa488-MEK5 binding to MEKK3; actives lie on both sides; 0 = blocked by unlabeled MEK5, 100 = vehicle; binding response (% of control), % at 10 µM; 290,000 compounds, 1.4% hits;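 active means binding response more than 3 SD above or below the average of its plate-row segment, actives on both sides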;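 further: Alexa488 bead fluorescence after subtracting the streptavidin-only scavenger bead signal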
Target sequence (Q99759 whole entry, looked up, the tested form may be a part): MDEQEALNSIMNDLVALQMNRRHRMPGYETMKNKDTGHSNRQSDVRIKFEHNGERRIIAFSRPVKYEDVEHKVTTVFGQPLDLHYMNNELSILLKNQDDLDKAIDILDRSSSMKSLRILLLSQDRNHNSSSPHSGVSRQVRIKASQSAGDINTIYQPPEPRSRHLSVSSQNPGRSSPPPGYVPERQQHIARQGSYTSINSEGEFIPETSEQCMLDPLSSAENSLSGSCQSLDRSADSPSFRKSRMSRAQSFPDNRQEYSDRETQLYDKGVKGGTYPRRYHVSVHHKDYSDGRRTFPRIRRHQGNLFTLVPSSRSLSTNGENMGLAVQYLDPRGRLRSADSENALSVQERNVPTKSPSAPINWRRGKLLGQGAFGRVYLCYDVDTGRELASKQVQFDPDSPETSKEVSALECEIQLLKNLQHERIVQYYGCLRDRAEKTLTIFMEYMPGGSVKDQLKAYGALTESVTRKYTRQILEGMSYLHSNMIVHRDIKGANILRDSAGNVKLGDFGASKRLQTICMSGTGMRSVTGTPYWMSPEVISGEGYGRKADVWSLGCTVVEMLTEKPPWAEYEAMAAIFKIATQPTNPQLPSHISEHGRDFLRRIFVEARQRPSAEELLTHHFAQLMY
NRP1-CendR mod: alters CendR peptide binding to human NRP-1; O14786; FAM-RPARPAR peptide binding to NRP-1, fluorescence polarization; inhibition, % at 25 µM; 360,000 compounds, 0.85% hits; AID 602438;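 active means inhibition or corrected inhibition above about 18%, plus a signal ratio from 0.5 to 1.5, limit read from the data, passing the limit was not always enough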
SKN-1 block: inhibitors of C. elegans SKN-1. inhibition, % at 21.8 µM. AID 624304. 360,000 compounds, 0.49% hits. C. elegans VP596 Pgst-4::GFP/RFP ratio, acrylamide-induced, 24 h;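 active means interference check ratio from 0.5 to 1.5 plus GFP to RFP signal ratio inhibition reaching or exceeding a fixed threshold, cut at about 30% in these data, passing the limit was not always enough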
MEKK2wt PB1 HTS: raises or lowers MEK5 binding to wildtype human MEKK2 PB1 domain; bead flow cytometry, Alexa488-MEK5 binding to MEKK2 WT; actives lie on both sides; binding response (% of control), % at 10 µM; 290,000 compounds, 1.1% hits; AID 1531; in the data active means binding response below about 67% or above about 130%
MEKK2 mut-MEK5: signal of MEK5 binding to mutant human MEKK2 PB1 domain. bead flow cytometry, Alexa488-MEK5 binding to MEKK2 mutant. percent response, % at 10 µM. 290,000 compounds, 0.35% hits. AID 1530; in the data active means percent response above about 24%, passing the limit was not always enough
Hits are given with their value; n = inactive; x = no result given; [ ] = another dose, or the depositor's remark. This is a sample that favours compounds with a hit; in the whole collection about 3.2% have one here.

SMILES	MEKK3 PB1 HTS	NRP1-CendR mod	SKN-1 block	MEKK2wt PB1 HTS	MEKK2 mut-MEK5
COc1ccc(C2C3=C(N=C4SCC(=O)N42)c2ccccc2CC3)cc1 (stereo not drawn)	n	n	n	n	n
CC(Sc1ccc(S(=O)(=O)N2CCOCC2)cc1[N+](=O)[O-])C(=O)O (stereo not drawn)	n	n	n	n	n
Cn1ccnc1SCC(=O)Nc1ccc(Cl)cn1	n	18.3	n	n	n
O=[N+]([O-])c1ccc(COc2ccc(CN3CCCCC3)cc2)cc1	x	n	39.7	x	x
Cc1cc(-c2ccc(C(C)C)c(S(=O)(=O)N3CCC(C)CC3)c2)on1	n	n	n	n	n
Cc1ccccc1-c1nnc(-c2cccc3ccccc23)o1	x	n	n	x	x
FC(F)(F)c1cnc2c(-c3ccc(Cl)cc3Cl)noc2c1	n	n	32	n	n
COC(=O)C[C@@H]1CC[C@@H](NC(=O)Nc2cc(F)ccc2F)[C@@H](CO)O1	x	n	n	x	x
O=C(CNC(=O)c1ccccc1)Nc1cccc(C(F)(F)F)c1	n	n	n	43[inhibitor]	n
Cc1[nH]n(-c2ccccc2)c(=S)c1C=Nc1cccc([N+](=O)[O-])c1	n	24	n	n	n
COc1ccc(C2C3=C(N=C4SCC(=O)N42)c2ccccc2CC3)cc1OC (stereo not drawn)	n	n	48	n	n
O=S(=O)(c1ccccc1)N1N=C(c2ccc(Br)cc2)CC1c1ccco1 (stereo not drawn)	n	n	n	17.0	n
O=c1ccn(Cc2ccccc2)c2ccccc12	n	30	n	n	n
O=c1oc2ccc3ccccc3c2cc1-c1nnc(-c2ccccc2)o1	n	n	52	n	n
CN(C)CCCN(C(=O)c1cc(-c2cccs2)nc2ccccc12)c1nc2ccc(F)cc2s1	n	n	n	203	54
CN(CC(O)Cn1c2ccccc2c2ccccc21)S(C)(=O)=O (stereo not drawn)	n	n	n	n	n
Cc1ccc(C(=O)Nc2ncc([N+](=O)[O-])s2)cc1	n	n	37	n	n
COc1ccc(F)cc1-c1cc(NC=O)c2ncc(-c3cccc(C(F)(F)F)c3)n2c1	x	n	n	x	x
COc1ccc(S(=O)(=O)Nc2ccc3c(c2)C(=O)N([C@H](C)CO)C[C@H](C)[C@@H](CN(C)S(=O)(=O)c2cn(C)cn2)OCCCC[C@H](C)O3)cc1	x	n	n	x	x
CN(CC(=O)Nc1cccc2c1CCCC2)S(=O)(=O)c1ccc(Br)cc1	n	n	n	n	n
COc1cc(C(=O)Nc2nnc(SCC(=O)NCC3CCCO3)s2)cc(OC)c1OC (stereo not drawn)	n	n	n	n	n
COc1ccc(CCN(C)CC(O)COC(c2ccc(F)cc2)c2ccc(F)cc2)cc1OC (stereo not drawn)	n	n	n	145	n
O=P1(O)CC2=C(CC=CC2)C1	x	n	n	x	x
CCC(O)C1CCN(C(=O)c2ccc(OC3CCN(Cc4ccccn4)CC3)cc2)CC1 (stereo not drawn)	n	n	n	n	n
CN(Cc1ccc(Cl)c(Cl)c1)C(=O)C1CSC2(C)CCC(=O)N12 (stereo not drawn)	x	n	n	x	x
SMILES	MEKK3 PB1 HTS	NRP1-CendR mod	SKN-1 block	MEKK2wt PB1 HTS	MEKK2 mut-MEK5
CC(C)(C)S(=O)N1Cc2cc(C(=O)N[C@@H]3CCN(Cc4ccccc4)C3)nc(-c3cccc(-c4cc5ccccc5o4)c3)c2[C@@H]1CCO (stereo partly drawn)	x	n	n	x	x
COc1cc(CCNC(=O)CCCn2c(=O)c3cccn3c3cccnc32)cc(OC)c1OC	n	n	n	n	n
CCN(CC)S(=O)(=O)c1ccc(/C=C/C(=O)O)cc1	n	32.6	n	n	n
Nn1c(=S)[nH]c2sc3c(c2c1=O)CCCC3	x	n	36	x	x
Cc1ccc2ncnc(Nc3cccc([N+](=O)[O-])c3)c2c1	n	n	38	n	n
CN(c1ccccc1)S(=O)(=O)c1cccc(NC(=O)C2=NN(c3ccccc3)C(=O)CC2)c1	x	n	n	x	x
Cc1cccc(CN2C(=O)c3ccccc3S(=O)(=O)c3ccc(C(=O)NCCCN4CCCC4)cc32)c1	n	n	n	141.0	n
Cc1sc(NC(=O)c2ccco2)c(C(c2cccnc2)N2CCCC2)c1C (stereo not drawn)	n	n	30	n	n
Cc1ccccc1NC1=C/C(=N\S(=O)(=O)c2ccc(C(=O)O)cc2)c2ccccc2C1=O	n	24	n	n	n
O=C(COC(=O)/C=C/c1ccco1)NCCN1C(=O)CSC1=O	x	n	n	x	x
COc1ccc(S(=O)(=O)NCCN2CCOCC2)cc1[N+](=O)[O-]	0.0[inhibitor]	n	n	-11[inhibitor]	n
CC(=O)c1ccc(-c2cnc3c(NC=O)cc(-c4ccccc4Oc4ccccc4)cn23)cc1	x	n	n	x	x
CN(C)S(=O)(=O)c1ccc(N2CCCC2)c(C(=O)Nc2ccccc2)c1	x	n	n	x	x
Cn1c(=O)c2[nH]c(CN(Cc3ccccc3)Cc3ccccc3)nc2n(C)c1=O	x	n	n	x	x
COc1ccc(NC2CC(=O)N(CCc3ccccc3)C2=O)cc1 (stereo not drawn)	n	n	38	n	n
CC(=O)c1ccc2noc(-c3ccc(F)cc3)c2c1	n	37.3	n	n	n
CC/C(=N\Nc1ccc([N+](=O)[O-])cc1)c1ccccc1	n	n	35.0	n	n
CC(=O)Nc1ccc(CN(C)c2c(C)nc3ccc(C(=O)NCCCn4ccnc4)cn23)cc1	x	n	n	x	x
Cc1ccc(S(=O)(=O)N2CCCCC2CCNC(=O)C(=O)NCC2CCCO2)cc1 (stereo not drawn)	x	n	n	x	x
CCC(C)c1ccc(NC(=S)N2CCN(C(=O)C3CCCO3)CC2)cc1 (stereo not drawn)	n	n	n	n	n
COc1ccc(-c2cc(C(F)(F)F)n3nc(C(=O)NCc4ccco4)cc3n2)cc1	n	n	n	n	n
CCOc1ccc(NC(=O)C2CCCN(S(=O)(=O)c3c(C)nn(C)c3C)C2)cc1 (stereo not drawn)	n	n	34.0	n	n
Cc1ncc([N+](=O)[O-])n1CCOC(=O)NC(NCc1ccccc1Cl)C(Cl)(Cl)Cl (stereo not drawn)	n	38	n	n	n
CCOc1ccc(NS(=O)(=O)c2ccc(C(=O)N(C)CC(=O)Nc3cccc(OC)c3)cc2)cc1	x	n	n	x	x
CCCN(CC(=O)Nc1cc(Cl)ccc1Cl)C(=O)c1ccccc1SCC(=O)N1CCCC1	x	n	n	x	x
SMILES	MEKK3 PB1 HTS	NRP1-CendR mod	SKN-1 block	MEKK2wt PB1 HTS	MEKK2 mut-MEK5
CC(C)C(N)c1csc(NC(=O)Nc2cccc(C(F)(F)F)c2)n1 (stereo not drawn)	x	24.2	n	x	x
COc1nc(=O)n(C2C=CC(=O)O2)cc1F (stereo not drawn)	x	n	n	x	x
CCN(C(=O)COC(=O)C(C)(C)Oc1ccc(Cl)cc1)c1c(N)n(Cc2ccccc2)c(=O)[nH]c1=O	x	n	n	x	x
CCCNC(=O)C1(C)CCN(C(=O)c2oc3ccccc3c2C)C1 (stereo not drawn)	x	n	n	x	x
O=c1[nH][nH]c2c(N=Cc3ccccc3O)ccc(F)c12	57.0[inhibitor]	n	41.7	58.0[inhibitor]	n
Cc1c(Cl)cccc1NC(=S)NCc1cccn1C	n	28	n	n	n
CCOC(=O)N1CCN(C(=O)c2cnn3c(C(F)F)cc(-c4ccc(C)cc4)nc23)CC1	n	20	n	n	n
O=C(NCc1ccco1)c1sc2cc(F)ccc2c1Cl	n	n	37	n	n
CSc1nc(S(=O)(=O)c2ccc(C)cc2)c(N2CCOCC2)s1	x	n	n	x	x
O=C1C(Br)=Cc2cccc3cccc1c23	n	27	n	n	n
CCC(=O)c1ccc(OCC(O)CN2CCN(S(=O)(=O)N3CCCCC3)CC2)cc1 (stereo not drawn)	n	n	35.4	n	n
Cc1cc(NC(=O)CCc2ccc(C)o2)no1	n	n	31	n	n
COc1ccccc1NC(=O)N(Cc1ccco1)Cc1cc2c(C)ccc(C)c2[nH]c1=O	n	n	n	n	n
